Experimental data as given in PubChem BioAssay AID1159580 (chemical genetic matrix, 2015).
Out of some 5,500 compounds screened, about 2,000 (36%) were called active. Not shown: some 18% with an inconclusive outcome. Rule as the data show it: active = normalized growth mostly below about 0.91 (no sharp cut-off); inconclusive = no clear call, values can overlap the other calls; inactive = mostly above about 0.92. This is one part of the list.

Test: chemical genetic growth profiling, strain panel (AID 1159580);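 also: tested at 20 µM; growth read once vehicle control cultures reached saturation at 30 °C; 1 = growth at the plate median or of vehicle wells; lower values mean less growth of the strain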
Settings: growth OD

Measured: normalized growth

CO[C@@]1(NC(=O)CSCC#N)C(=O)N2C(C(=O)O)=C(CSc3nnnn3C)CSC21 (some centres not stated)
inactive: S. cerevisiae deletion strains, locus YJR075W, strain HOC1, hits give low values 1.01 | S. cerevisiae deletion strains, locus YKL009W, strain mrt4, hits give low values 1.04 | S. cerevisiae deletion strains, locus YKL068W, hits give low values 1.02 | S. cerevisiae deletion strains, locus YKL085W, strain MDH1 (second series), hits give low values 1.03 | S. cerevisiae deletion strains, locus YKL085W, strain MDH1, hits give low values 1.03 | S. cerevisiae deletion strains, locus YKL160W, strain elf1, hits give low values 0.959 | S. cerevisiae deletion strains, locus YKL190W, strain CNB1, hits give low values 0.995 | S. cerevisiae deletion strains, locus YKR001C, strain vps1, hits give low values 1.04 | S. cerevisiae deletion strains, locus YKR026C, strain gcn3, hits give low values 0.996 | S. cerevisiae deletion strains, locus YKR091W, strain srl3, hits give low values 0.982 | S. cerevisiae deletion strains, locus YLL001W, strain dnm1, hits give low values 0.96 | S. cerevisiae deletion strains, locus YLL026W, hits give low values 0.986 | S. cerevisiae deletion strains, locus YLL041C, strain sdh2, hits give low values 0.978 | S. cerevisiae deletion strains, locus YLR027C, strain aat2, hits give low values 0.99 | S. cerevisiae deletion strains, locus YLR039C, strain RIC1, hits give low values 1.07 | S. cerevisiae deletion strains, locus YLR058C, strain SHM2, hits give low values 1.01 | S. cerevisiae deletion strains, locus YLR102C, strain apc9, hits give low values 1.04 | S. cerevisiae deletion strains, locus YLR113W, strain HOG1, hits give low values 0.96 | S. cerevisiae deletion strains, locus YLR221C, strain rsa3, hits give low values 0.98 | S. cerevisiae deletion strains, locus YLR258W, strain gsy2, hits give low values 0.98 | S. cerevisiae deletion strains, locus YLR262C, strain YPT6 (second series), hits give low values 0.981 | S. cerevisiae deletion strains, locus YLR262C, strain YPT6, hits give low values 1.09 | S. cerevisiae deletion strains, locus YLR268W, strain sec22, hits give low values 1.02 | S. cerevisiae deletion strains, locus YLR320W, strain mms22, hits give low values 0.953 | S. cerevisiae deletion strains, locus YLR330W, strain CHS5, hits give low values 1.01 | S. cerevisiae deletion strains, locus YLR342W, strain FKS1 (second series), hits give low values 1.01 | S. cerevisiae deletion strains, locus YLR342W, strain FKS1, hits give low values 0.967 | S. cerevisiae deletion strains, locus YLR357W, strain rsc2, hits give low values 0.915 | S. cerevisiae deletion strains, locus YLR370C, strain arc18, hits give low values 0.984 | S. cerevisiae deletion strains, locus YLR371W, strain rom2, hits give low values 1.04 | S. cerevisiae deletion strains, locus YLR384C, strain iki3, hits give low values 1 | S. cerevisiae deletion strains, locus YLR418C, strain cdc73, hits give low values 1.04 | S. cerevisiae deletion strains, locus YML016C, strain PPZ1, hits give low values 1.01 | S. cerevisiae deletion strains, locus YML032C, strain rad52, hits give low values 1.05 | S. cerevisiae deletion strains, locus YML120C, strain ndi1, hits give low values 0.988 | S. cerevisiae deletion strains, locus YML124C, strain tub3, hits give low values 1.02 | S. cerevisiae deletion strains, locus YMR058W, strain fet3, hits give low values 1.01 | S. cerevisiae deletion strains, locus YMR078C, strain ctf18, hits give low values 1.03 | S. cerevisiae deletion strains, locus YMR125W, strain sto1, hits give low values 1.01 | S. cerevisiae deletion strains, locus YMR129W, hits give low values 0.995 | S. cerevisiae deletion strains, locus YMR205C, strain PFK2, hits give low values 0.965 | S. cerevisiae deletion strains, locus YMR223W, strain ubp8, hits give low values 1.04 | S. cerevisiae deletion strains, locus YMR231W, strain pep5, hits give low values 0.985 | S. cerevisiae deletion strains, locus YMR263W, strain SAP30, hits give low values 1.01 | S. cerevisiae deletion strains, locus YMR307W, strain GAS1, hits give low values 1.05 | S. cerevisiae deletion strains, locus YNL067W, strain RPL9B, hits give low values 1.01 | S. cerevisiae deletion strains, locus YNL071W, strain lat1, hits give low values 0.991 | S. cerevisiae deletion strains, locus YNL128W, strain TEP1, hits give low values 1.02 | S. cerevisiae deletion strains, locus YNL153C, strain GIM3, hits give low values 1.01 | S. cerevisiae deletion strains, locus YNL183C, strain NPR1, hits give low values 0.926 | S. cerevisiae deletion strains, locus YNL209W, strain ssb2, hits give low values 0.988 | S. cerevisiae deletion strains, locus YNL233W, strain BNI4, hits give low values 1.02 | S. cerevisiae deletion strains, locus YNL248C, strain rpa49, hits give low values 0.973 | S. cerevisiae deletion strains, locus YNL250W, strain rad50, hits give low values 1.05 | S. cerevisiae deletion strains, locus YNL271C, strain bni1, hits give low values 1.04 | S. cerevisiae deletion strains, locus YNL298W, strain CLA4, hits give low values 1.04 | S. cerevisiae deletion strains, locus YNL307C, strain MCK1, hits give low values 1.04 | S. cerevisiae deletion strains, locus YNL322C, strain KRE1 (second series), hits give low values 0.959 | S. cerevisiae deletion strains, locus YNL322C, strain KRE1, hits give low values 1.02 | S. cerevisiae deletion strains, locus YNR049C, strain mso1, hits give low values 0.975 | S. cerevisiae deletion strains, locus YNR052C, strain pop2, hits give low values 1.05 | S. cerevisiae deletion strains, locus YOL006C, strain TOP1, hits give low values 1.03 | S. cerevisiae deletion strains, locus YOL012C, strain htz1 1.23 | S. cerevisiae deletion strains, locus YOL147C, strain pex11, hits give low values 1.03 | S. cerevisiae deletion strains, locus YOR001W, strain rrp6, hits give low values 1.01 | S. cerevisiae deletion strains, locus YOR061W, strain CKA2, hits give low values 1.01 | S. cerevisiae deletion strains, locus YOR069W, strain VPS5, hits give low values 1.01 | S. cerevisiae deletion strains, locus YOR070C, strain gyp1, hits give low values 0.989 | S. cerevisiae deletion strains, locus YOR080W, strain dia2, hits give low values 0.997 | S. cerevisiae deletion strains, locus YOR083W, strain WHI5, hits give low values 0.913 | S. cerevisiae deletion strains, locus YOR106W, strain vam3, hits give low values 0.968 | S. cerevisiae deletion strains, locus YOR136W, strain idh2, hits give low values 1.04 | S. cerevisiae deletion strains, locus YOR144C, strain elg1, hits give low values 1.02 | S. cerevisiae deletion strains, locus YOR184W, strain ser1, hits give low values 1.05 | S. cerevisiae deletion strains, locus YOR231W, strain MKK1, hits give low values 0.976 | S. cerevisiae deletion strains, locus YOR265W, strain rbl2, hits give low values 0.974 | S. cerevisiae deletion strains, locus YOR270C, strain vph1, hits give low values 0.993 | S. cerevisiae deletion strains, locus YOR290C, strain snf2, hits give low values 0.966 | S. cerevisiae deletion strains, locus YOR316C, strain cot1, hits give low values 1.03 | S. cerevisiae deletion strains, locus YPL051W, strain arl3, hits give low values 0.98 | S. cerevisiae deletion strains, locus YPL055C, strain LGE1, hits give low values 1.05 | S. cerevisiae deletion strains, locus YPL078C, strain atp4, hits give low values 0.98 | S. cerevisiae deletion strains, locus YPL106C, strain sse1, hits give low values 0.948 | S. cerevisiae deletion strains, locus YPL240C, strain hsp82, hits give low values 0.997 | S. cerevisiae deletion strains, locus YPL241C, strain CIN2, hits give low values 1.01 | S. cerevisiae deletion strains, locus YPL256C, strain CLN2, hits give low values 1 | S. cerevisiae deletion strains, locus YPR119W, strain clb2, hits give low values 1.04 | S. cerevisiae deletion strains, locus YPR141C, strain kar3, hits give low values 1.05 | S. cerevisiae deletion strains, locus YPR163C, strain tif3, hits give low values 1.03 | S. cerevisiae deletion strains, locus YPR167C, strain met16, hits give low values 1.04 | S. cerevisiae deletion strains, strain wtn01, hits give low values 1.02 | S. cerevisiae strains, strain wild type, hits give low values 1.01
